About 9,300 (1.5%) of roughly 640,000 compounds were called active. Cut-off read from the data, not from the text of the source: active = inhibition above about 32%; inactive = the rest. Many of the other results were omitted from the sample, so actives are more common in it than they were.
Test: TEAD-YAP interaction inhibition, primary screen, TEAD-YAP interaction inhibitor project, luminescence, HEK-TIYL cells (AID 1259422);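 note: 0% = median of test compound wells and 100% = reference inhibitor wells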
Details: TEAD-Gal4/YAP UAS-luciferase luminescence, at 9.12 µM, stronger effect = higher value

Compound	inhibition
COc1cccc(CCC(=O)N2CCC(CCC(=O)N(C)Cc3ccccc3)CC2)c1	4.53% (inactive)
Cc1ccc(NC(=O)c2ccccc2Br)cc1C	-49% (inactive)
COc1ccc(-c2nc(NCCN3CCOCC3)c3ncn(-c4ccccc4)c3n2)cn1	59.2% (active)
O=C(CNC(=O)c1ccc(Br)o1)OCC(=O)c1ccc(Br)cc1	4.37% (inactive)
Cc1ccc(-c2cnn3c(NCc4ccc5c(c4)OCO5)ccnc23)cc1	-8.18% (inactive)
O=C(NC1CC1)c1ccc(-c2nc3ccc(C(=O)NC4CCN(Cc5ccccc5)CC4)cc3s2)cc1	-0.23% (inactive)
COc1cccc(-n2c(SCC(=O)Nc3cccc(O)c3)nnc2-c2ccncc2)c1	1.48% (inactive)
COc1ccc(/C=N/NC(=O)CNc2cccc3ccccc23)cc1Cl	8.35% (inactive)
COc1cccc(NC(=O)Cn2c3ccccc3c(=O)c3cc(Cl)ccc32)c1	1.55% (inactive)
Cc1ccc(C2=Nc3ccccc3N=C(c3ccc(C(C)(C)C)cc3)C2)c(O)c1	38.6% (active)
O=C(CNc1cccc(Br)c1)Nc1ccccc1C(=O)Nc1ccccc1	2.84% (inactive)
CCCCC(CC)CNS(=O)(=O)c1ccc2c(c1)n(C)c(=O)c(=O)n2C (stereo unspecified)	-13.6% (inactive)
Nc1ccc2c(c1)C(=O)C(=O)c1cc(N)ccc1-2	99% (active)
O=[N+]([O-])/C=C\c1ccc(N2CCCCC2)cc1	31.3% (inactive)
CCOC(=O)c1cccc(NC(=O)COc2ccccc2Br)c1	54.5% (active)
CCNc1nc(NCCc2ccc(OC)cc2)c2ncn(Cc3ccc(C(F)(F)F)cc3)c2n1	12.1% (inactive)
Cc1ccccc1NC(=O)CCC(=O)OCC(=O)c1ccc([N+](=O)[O-])cc1	7.47% (inactive)
COc1ccccc1N1CCN(S(=O)(=O)c2cc(C)ccc2OC)CC1	-9.44% (inactive)
O=[N+]([O-])c1ccc(OCc2nnc(SCCN3CCOCC3)n2-c2ccccc2)cc1	3.41% (inactive)
O=c1c(-c2ccon2)coc2cc(O)ccc12	-4% (inactive)
c1ccc(-c2nc(-c3ccncc3)[nH]c2-c2ccccc2)cc1	6.95% (inactive)

Compound	inhibition
COc1cccc(CN2CCN(Cc3cn[nH]c3-c3cccc(F)c3)CC2CCO)c1 (stereo unspecified)	6.95% (inactive)
Cc1nc(-c2ccc(NC(=O)c3cccc(Br)c3)cc2)cs1	-71.4% (inactive)
COc1ccc(OC)c(C(=O)c2ccc(C(=O)NC3CC(C)(C)NC(C)(C)C3)cc2)c1	17.9% (inactive)
Cn1c(/C(C#N)=C/c2ccccc2)nc2ccccc21	2.92% (inactive)
Cc1cc2oc(=O)cc(C)c2cc1NC(=O)COc1ccccc1	18.6% (inactive)
O=C(c1nc2ccc(Cl)cn2c1CNCCn1cccn1)N1CCc2ccccc2C1	7.89% (inactive)
OCCCNc1ccc2ncc(-c3ccc(N4CCOCC4)cc3)n2n1	19.8% (inactive)
COc1ccc(-c2cccc(C(=O)Nc3ccc(Oc4ccccc4)cc3)n2)cn1	-3.01% (inactive)
CC(C)(C)NC(=O)c1cccc(S(=O)(=O)N2CCN(c3ccc(F)cc3)CC2)c1	3.68% (inactive)
CCC(Sc1nc(Nc2ccc(F)c(F)c2)c2ccccc2n1)C(=O)Nc1ccc2c(c1)OCO2 (stereo unspecified)	6.11% (inactive)
CC1(C)CC(=O)C(N=Nc2cc(C(N)=O)c(Cl)cc2Cl)=C(O)C1	-1.09% (inactive)
COC(=O)NCC(C)OC(=O)Nc1ccc(C)cc1 (stereo unspecified)	-12.2% (inactive)
O=S(=O)(Nc1cccc2cccnc12)c1ccc(S(=O)(=O)N2CCCCC2)cc1	23.6% (inactive)
CCN1CCSc2ccc(C(=O)NCCCOC)cc21	0.64% (inactive)
CC(C)(C)c1nc2ccccc2c2nn(CC(=O)N3CCNC(=O)C3(C)C)c(=O)n12	-10.6% (inactive)
O=C(Nc1ccc(N2CCC(N3CCN(CCO)CC3)CC2)cc1)c1cccc(Cl)c1	-1.49% (inactive)
CCOC(=O)/C(N=Nc1ccc2c(c1)OCCO2)=C(/O)c1ccc([N+](=O)[O-])cc1	88.1% (active)
Cc1ccnc(NC(=O)Cc2ccc(Cl)cc2)n1	0.25% (inactive)
OCCNc1ncnc2nc(-c3ccccc3)[nH]c12	6.88% (inactive)
FC(F)Oc1ccc(-c2csc(=Nc3cccnc3)n2C2CC2)cc1	50.1% (active)
COCCCNc1ncnc2ccc(I)cc12	29.9% (inactive)

Compound	inhibition
CCc1nnc2n1N(C(C)=O)C(c1ccc3c(c1)CCCC3)=C(C(C)=O)S2	10.8% (inactive)
COC(=O)c1c(NC(=O)C(C)N2C(=O)c3ccccc3C2=O)sc2c1CCCC2 (stereo unspecified)	-8.49% (inactive)
COc1ccc(CNC(=O)c2ccccc2N(Cc2ccccc2)S(=O)(=O)c2ccc(C)cc2)cc1	1.46% (inactive)
COc1ccc(N=C2SC(C(=O)NCCc3ccccc3)CC(=O)N2CCc2ccc(OC)c(OC)c2)cc1 (stereo unspecified)	7.83% (inactive)
N#Cc1c(-n2ncnc2-c2ccc3c(c2)OCO3)sc2c1CCCC2	-2.41% (inactive)
CCOC(=O)C(CC)Sc1nnc2c(n1)[nH]c1ccc(F)cc12 (stereo unspecified)	-2.45% (inactive)
Clc1ccc(-n2ncc3c(NC4CCCCC4)ncnc32)cc1	10.8% (inactive)
Cc1ccnc(NC(c2ccc(O)cc2)c2ccc3ccc(C)nc3c2O)c1 (stereo unspecified)	-16.1% (inactive)
Cc1nc(NC(=O)c2ccoc2C)sc1C	-21.2% (inactive)
CCN(CC)C(=O)C1CCCN(c2nc(NCCN(C(C)C)C(C)C)c3ncn(-c4ccsc4)c3n2)C1 (stereo unspecified)	36.7% (active)
COc1cccc(OC)c1C(=O)Nc1ccc(C)cc1	-5.7% (inactive)
COC(=O)COc1ccc(NC(=O)COc2ccccc2)cc1	0.58% (inactive)
O=C(c1cc(COc2ccc3ncccc3c2)on1)N1C[C@@H]2CCC[C@H]1C2	32.6% (active)
Cc1ccc2[nH]c3c(c2c1)CCCC3NCc1ccccc1 (stereo unspecified)	53.6% (active)
O=C(O)c1ccc(N2C(=O)c3cccc4cccc(c34)C2=O)cc1O	9.06% (inactive)
Cc1cc(C)nc(NS(=O)(=O)c2ccc(N/C=C\C(=O)c3cccs3)cc2)n1	49.6% (active)
COC(=O)CCCC(=O)N1CCOCCOCCN(C(=O)CCCC(=O)OC)CCOCCOCC1	7.88% (inactive)
O=c1c(Cl)c(Cl)cnn1-c1nc2ccccc2[nH]1	56.5% (active)
CCOc1ccc(NC(=O)c2ccc(F)c(S(=O)(=O)NC3CCCCCC3)c2)cc1	43.4% (active)

— PubChem BioAssay AID1259422 (The Scripps Research Institute Molecular Screening Center, 2018)
